# Screening data: PubChem BioAssay, several laboratories
# proKLK7 act: proKLK7 zymogen activators, primary screen, biochemical, fluorescence intensity; Kallikrein-7 (Homo sapiens), P49862; purified proKLK7, EDANS-DABCYL substrate fluorescence; 100% is mature enzyme control, 0% vehicle; activation, % at 7 µM; 0.9% of 370,000 active; AID 652039, 2013;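 active = activation above the mean of all tested compounds plus 3 SD, computed per campaign excluding outliers beyond control limits, cut at about 13% in these data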
# Target sequence (P49862 whole entry, looked up): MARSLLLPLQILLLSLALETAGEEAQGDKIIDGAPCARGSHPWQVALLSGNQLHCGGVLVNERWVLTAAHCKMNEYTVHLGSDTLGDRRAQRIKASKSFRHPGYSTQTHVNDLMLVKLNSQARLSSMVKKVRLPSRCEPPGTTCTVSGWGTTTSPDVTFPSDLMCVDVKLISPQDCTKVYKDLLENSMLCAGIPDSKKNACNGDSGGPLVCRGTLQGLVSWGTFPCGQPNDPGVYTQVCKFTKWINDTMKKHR
# ADAM17 inh: ADAM17 inhibitors, primary screen, biochemical, QFRET; Disintegrin and metalloproteinase domain-containing protein 17 (Homo sapiens), P78536; recombinant ADAM17, EDANS/DABCYL FRET peptide cleavage; inhibition, % at 6.95 µM; 0.83% of 370,000 active;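 active = inhibition above the mean of compounds lying between control limits plus 3 SD, set per campaign, cut at about 8.5% in these data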
# MPTP block: mitochondrial permeability transition pore inhibitors, primary screen, biochemical, isolated mouse mitochondria, absorbance | Ca2+ swelling absorbance, 30 min | inhibition, % at 10 µM | 1.4% of 360,000 active | AID 602449, 2012;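 active = inhibition of 50% or more, scaled per plate between neutral and stimulator controls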
# Pemphigus Ab inh: inhibitors of pemphigus antibody binding to DSG3, primary screen, biochemical, bead-based, flow cytometry, scFv-GFP; Desmoglein-3 (Homo sapiens), P32926; DSG3-coupled beads, scFv-anti-DSG3-GFP binding; hits give low values; binding (percent of control), % at 10 µM; 0.48% of 310,000 active;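 active = binding more than 3 SD below its plate's average and above zero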;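 also: hits lower antibody fragment binding to DSG3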
# ADAM10 inh: human ADAM10 inhibitors, primary screen, biochemical, QFRET, HTS | Disintegrin and metalloproteinase domain-containing protein 10 (Homo sapiens), O14672 | recombinant ADAM10, EDANS/DABCYL FRET peptide cleavage, 3 h | inhibition, % at 7 µM | 0.62% of 370,000 active;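 active = inhibition above a per-campaign cutoff equal to the mean of compounds falling between control-based bounds plus 3 SD, cut at about 20% in these data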
# rCAG binder: binders of r(CAG) RNA repeats, primary screen, biochemical, fluorescence. r(CAG) RNA repeat, TO-PRO-1 dye displacement fluorescence. inhibition, % at 3 µM. 1.3% of 370,000 active;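 active = inhibition above the plate cutoff, the mean of all test compounds on that plate plus 3 SD, cut at about 35% in these data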;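 also: higher means more dye released from RNA so lower well fluorescence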
# ADAM10 confirm: human ADAM10 inhibitors, confirmation, biochemical, QFRET, triplicate. shares compounds with ADAM10 inh. ADAM10 QFRET peptide cleavage, EDANS fluorescence. inhibition, % at 6.95 µM. 1% of 2,100 active;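 active = inhibition above about 20% chosen separately for each screening run, limit read from the data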
# ADAM17 counter: ADAM17 inhibitors, counter-screen for ADAM10 exosite inhibitor project, biochemical, QFRET, high throughput; shares compounds with ADAM10 inh; AID 743214, 2013; inhibition, % at 6.95 µM; 0.5% of 2,100 active; ADAM17 QFRET peptide cleavage, EDANS fluorescence;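 active = mean triplicate inhibition above the solvent-only control wells' mean plus 3 SD, cut at about 12% in these data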
# Numbers stand for hits; 0 = inactive; - = not tested or not shown. A selection: hits, their analogues and other compounds. The true share with any hit is near 4.7%.
SMILES,proKLK7 act,ADAM17 inh,MPTP block,Pemphigus Ab inh,ADAM10 inh,rCAG binder,ADAM10 confirm,ADAM17 counter
Cc1cccc(NC(=O)c2cc3n(n2)C(C(F)(F)F)CC(c2ccc4c(c2)OCO4)N3)c1 (stereo not given),0,0,0,-,21.7,0,0,0
Clc1ccccc1CN(Cc1ccccc1)c1ncnc2nc[nH]c12,0,0,0,0,20.1,0,0,0
CCN(CC)S(=O)(=O)c1cccc(NC(=O)C2SC(=Nc3ccc(C)cc3C)C(C(=O)NC(C)COC)=C2N)c1 (stereo not given),0,0,0,-,20.3,0,0,0
Cc1ccc(N(C(C)C(=O)Nc2cc(Cl)ccc2Oc2ccccc2)S(C)(=O)=O)cc1 (stereo not given),0,0,0,0,21.8,0,0,0
CN(CC(=O)Nc1cc(Cl)cc(Cl)c1)Cc1cccs1,0,0,0,0,22.3,0,0,0
COC(=O)c1cn[nH]c1NC(=S)Nc1ccccc1C,0,0,0,0,25.1,0,0,0
COc1ccc(CNC(=O)c2ccc(-c3ccc(F)c(F)c3)c3ccoc23)cc1OC,0,0,0,-,20.5,0,0,0
CCCCNS(=O)(=O)CC1NCc2cc(OC)ccc21 (stereo not given),0,0,-,-,0,0,-,-
Cc1ccc(C)c(N2CCN(C(=O)c3ccc(Cl)c(NC4=NC5CS(=O)(=O)CC5S4)c3)CC2)c1 (stereo not given),0,0,0,0,0,0,-,-
Cc1oc(-c2ccccc2)cc1C(=O)Nc1ccc(N(C)C)cc1,0,0,0,0,21.8,0,0,0
CCOC(=O)C1(C(=O)OCC)Cc2c([nH]c3ccccc23)[C@]2(N1)C(=O)N(C)c1ccc(Br)cc12,0,12.3,-,-,25.3,0,0,0
O=C1c2ccccc2NC(c2ccccc2)N1Cc1ccccc1 (stereo not given),0,0,0,0,0,0,-,-
Cn1c(N=Nc2ccccc2)nc2ccccc21,0,0,0,0,21.6,0,0,0
O=C(Nc1ccc(N2CCCC2)cc1)c1ccc(Cl)cc1Cl,0,0,0,0,20.3,0,0,0
CCNC(=O)C1(C)CCCN(CCOc2ccc(Cl)cc2)C1 (stereo not given),-,-,0,-,-,-,-,-
O=C(Nc1ccc(N2CCCC2)cc1)c1ccc(Br)cc1,0,0,0,0,24.9,0,0,0
COc1ccc(S(=O)(=O)NCC(=O)N(Cc2ccco2)C(C(=O)NC(C)(C)C)C(C)C)cc1 (stereo not given),0,0,0,0,20.4,0,0,0
CC(C)C(C(=O)NCc1ccco1)N(Cc1ccco1)C(=O)CNS(=O)(=O)c1ccccc1 (stereo not given),0,0,0,0,0,0,-,-
O=C(NCc1ccccc1)[C@@H]1CCCN1C(=O)[C@H]1CCCN1C(=O)c1ccc(OC(F)(F)F)cc1,0,0,-,-,0,0,-,-
Cc1cc(N2CCOCC2)ccc1/C=C\[N+](=O)[O-],0,0,0,0,19.9,0,0,0
Clc1ccc(CSc2nnc(CNc3cccc(Cl)c3)o2)cc1,0,0,0,0,19.8,0,0,0
COc1cc(NC(=O)C2CCN(S(=O)(=O)c3cccc4nonc34)CC2)cc(OC)c1,0,0,0,0,23.2,0,0,0
Cc1cccc(NC(=O)c2nc[nH]c2C(=O)N[C@H](C)c2ccccc2)c1,0,0,0,0,22.7,0,0,0
CC(C)OC(=O)N(C)C[C@H]1OCc2cn(nn2)CCCC(=O)N([C@@H](C)CO)C[C@@H]1C,0,0,-,-,0,0,-,-
CCn1c(C(=O)O)c(CC(=O)Nc2ccccc2F)c2ccccc21,0,0,0,0,0,0,-,-
SMILES,proKLK7 act,ADAM17 inh,MPTP block,Pemphigus Ab inh,ADAM10 inh,rCAG binder,ADAM10 confirm,ADAM17 counter
CC1=NN(c2ccccc2)C(=O)C1C=Nc1ccccc1O (stereo not given),-,-,0,0,-,-,-,-
Cc1[nH]c2ccccc2c1C(=O)c1c(N)[nH]c(C(=O)c2ccccc2)c1-c1ccc(Cl)cc1,0,0,-,-,20.6,0,0,0
CC(C)N(Cc1nccn1C)C(=O)c1cc(COc2ccc3ncccc3c2)on1,0,0,0,0,0,0,-,-
CC(C)(C)c1ccc(-c2nnc(SCC(=O)c3ccc([N+](=O)[O-])cc3)n2-c2ccc(Cl)cc2)cc1,0,0,-,-,0,0,-,-
CCOC(=O)c1ccc(NC(=S)NC(=O)c2cncc(Br)c2)cc1,0,0,0,0,75.2,0,0,0
O=C(CCN1CCN(c2ccccc2)CC1)NNC(=S)Nc1ccccc1Cl,0,15.0,0,0,20.7,0,0,0
CCCOc1ccc(C(=O)Nc2ccc(S(=O)(=O)Nc3cc(C)nc(C)n3)cc2)cc1,0,0,0,0,0,0,-,-
CCOc1ccc(C(=O)NCC2CCCO2)cc1OCC (stereo not given),0,0,0,0,0,0,-,-
O=S1(=O)c2c(F)cccc2O[C@@H](COCc2ccccc2)CN1CCc1ccc(F)cc1,0,0,0,0,20.7,0,0,0
O=C(Nc1cccc(F)c1)C1CCCN(S(=O)(=O)c2ccccc2)C1 (stereo not given),0,0,0,-,0,0,-,-
O=S(=O)(Cc1ccc(Cl)cc1)NCC1CCCO1 (stereo not given),0,0,0,0,0,0,-,-
Nc1[nH]c(C(=O)c2ccc(Br)cc2)c(-c2ccc(Br)cc2)c1C(=O)NCc1cccc2ccccc12,0,0,-,-,0,0,-,-
CCN1CCN(C(C(=O)NC2CCCCC2)c2ccnc3ccccc23)CC1 (stereo not given),0,0,0,-,0,0,-,-
C=CCN1C(=O)[C@H](CC(=O)NCC23CC4CC(CC(C4)C2)C3)[C@@]2(C(=O)OC)CCCCC=C12,0,0,-,-,0,0,-,-
COc1cccc(NC(=O)COC(=O)CCC2CCCC2)c1,0,0,0,0,0,0,-,-
C(=C\c1ccc2nncn2c1)/c1ccccc1,0,0,0,-,0,0,-,-
Cc1noc(NS(=O)(=O)c2ccc(NC(=O)CSc3nc4ccccc4[nH]3)cc2)c1C,0,0,0,0,0,0,-,-
CCC(C)CNC(=O)c1oc(=O)c2ccccc2c1-c1ccc(C)cc1 (stereo not given),0,0,-,-,0,0,-,-
